# In PubChem BioAssay (EPA / NIEHS):
# Where “and” joins values, the source holds several entries; their conditions need not be identical. Equal entries are not always repeated. More than one record can exist for a structure, and the calls need not agree. Calls of active or inactive are those of the source. The calls were made as follows: active = hit-call score of the fitted dose curve at least 0.9, where 1 is the maximum; inactive = score below 0.9.
# What was measured:
# [1] = ATG_GRE_CIS: Attagene CIS-FACTORIAL HepG2 Assay for human Glucocorticoid Response Elements (GRE) (AID 2282947); conditions: HepG2 GRE cis-reporter, Attagene multiplex mRNA; actives raise or lower the signal
# Outline: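 Assay uses human hepatoma HepG2 cells transfected with cis-promoter reporter units, exposed 24 h. mRNA from reporters detected by RT-PCR plus capillary electrophoresis; DMSO serves as negative control and baseline.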
# [2] = ATG_ISRE_CIS: Attagene CIS-FACTORIAL HepG2 Assay for human Interferon Regulatory Factor 1 (IRF1) binding to an Interferon-Stimulated Response Element (ISRE) (AID 2282948); conditions: HepG2 ISRE cis-reporter (Attagene), mRNA transcription readout; actives raise or lower the signal
# Outline: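 Cell-based cis-reporter assay; HepG2; 24 h exposure; reporter mRNA by RT-PCR plus capillary electrophoresis fluorescence; activity in either direction scored relative to DMSO.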
# [3] = ATG_M_32_CIS: Attagene CIS-FACTORIAL HepG2 Assay for M32 Transcription Factor (Internal Marker) (AID 2282949); conditions: HepG2 Attagene cis-factorial M32 reporter, mRNA; actives raise or lower the signal;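 also: background control marker of the multiplexed CIS panel rather than a real target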
# Outline: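 Internal background marker read-out: RT-PCR/capillary electrophoresis fluorescence of reporter transcripts from transiently transfected HepG2 cells after 24 h chemical exposure. Activity fitted bidirectionally relative to DMSO negative control.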
# [4] = ATG_M_06_CIS: Attagene CIS-FACTORIAL HepG2 Assay for M06 Transcription Factor (Internal Marker) (AID 2282950); conditions: HepG2 Attagene CIS-FACTORIAL M06 internal marker reporter; actives raise or lower the signal
# Outline: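 HepG2 cells transiently transfected with cis-regulated multiple reporter transcription units were exposed to chemical for 24 h; reporter mRNA was quantified by RT-PCR, 6-FAM primer labelling, HpaI digestion and capillary electrophoresis, fitted bidirectionally against DMSO.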
# [5] = target: Hypoxia-inducible factor 1-alpha (Homo sapiens) (UniProt Q16665); test: ATG_HIF1a_CIS: Attagene CIS-FACTORIAL HepG2 Assay for human Hypoxia Inducible Factor 1 (HIF1A) (AID 2282951); conditions: HepG2 Attagene cis-factorial HIF1a reporter transcription; actives raise or lower the signal
# Sequence of Hypoxia-inducible factor 1-alpha (Homo sapiens) (Q16665 whole entry, looked up): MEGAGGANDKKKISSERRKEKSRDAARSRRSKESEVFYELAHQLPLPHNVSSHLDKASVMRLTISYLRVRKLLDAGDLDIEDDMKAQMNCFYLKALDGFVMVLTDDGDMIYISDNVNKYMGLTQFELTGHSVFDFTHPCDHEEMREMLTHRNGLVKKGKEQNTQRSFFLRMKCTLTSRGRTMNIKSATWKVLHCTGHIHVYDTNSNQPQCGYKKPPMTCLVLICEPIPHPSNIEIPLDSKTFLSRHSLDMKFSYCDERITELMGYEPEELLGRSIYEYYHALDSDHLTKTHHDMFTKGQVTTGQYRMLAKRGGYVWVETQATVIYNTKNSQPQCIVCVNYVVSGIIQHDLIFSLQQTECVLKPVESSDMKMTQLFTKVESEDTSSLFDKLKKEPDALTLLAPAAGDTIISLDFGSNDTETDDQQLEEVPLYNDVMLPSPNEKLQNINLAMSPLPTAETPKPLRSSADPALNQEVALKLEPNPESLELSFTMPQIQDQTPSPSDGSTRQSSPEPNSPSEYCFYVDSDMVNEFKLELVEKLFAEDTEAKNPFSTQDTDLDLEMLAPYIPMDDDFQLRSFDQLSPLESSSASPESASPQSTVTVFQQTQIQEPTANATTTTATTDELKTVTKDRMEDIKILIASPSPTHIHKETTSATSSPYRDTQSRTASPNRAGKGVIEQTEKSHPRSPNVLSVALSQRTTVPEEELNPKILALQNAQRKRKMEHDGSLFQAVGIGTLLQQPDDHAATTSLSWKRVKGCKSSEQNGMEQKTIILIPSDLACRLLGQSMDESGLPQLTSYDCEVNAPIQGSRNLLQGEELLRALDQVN
# Outline: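 HepG2, transient cis-reporter library, 24 h dosing. RNA → RT (oligo dT) → PCR → 6-FAM primer extension → HpaI → CE. Bidirectional curve fit vs DMSO.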
# [6] = target: Hepatocyte nuclear factor 6 (Homo sapiens) (UniProt Q9UBC0); test: ATG_HNF6_CIS: Attagene CIS-FACTORIAL HepG2 Assay for human Hepatocyte Nuclear Factor 6 (HNF6) (AID 2282952); conditions: HepG2 Attagene cis-factorial HNF6 reporter transcription; actives raise or lower the signal
# Sequence of Hepatocyte nuclear factor 6 (Homo sapiens) (Q9UBC0 whole entry, looked up): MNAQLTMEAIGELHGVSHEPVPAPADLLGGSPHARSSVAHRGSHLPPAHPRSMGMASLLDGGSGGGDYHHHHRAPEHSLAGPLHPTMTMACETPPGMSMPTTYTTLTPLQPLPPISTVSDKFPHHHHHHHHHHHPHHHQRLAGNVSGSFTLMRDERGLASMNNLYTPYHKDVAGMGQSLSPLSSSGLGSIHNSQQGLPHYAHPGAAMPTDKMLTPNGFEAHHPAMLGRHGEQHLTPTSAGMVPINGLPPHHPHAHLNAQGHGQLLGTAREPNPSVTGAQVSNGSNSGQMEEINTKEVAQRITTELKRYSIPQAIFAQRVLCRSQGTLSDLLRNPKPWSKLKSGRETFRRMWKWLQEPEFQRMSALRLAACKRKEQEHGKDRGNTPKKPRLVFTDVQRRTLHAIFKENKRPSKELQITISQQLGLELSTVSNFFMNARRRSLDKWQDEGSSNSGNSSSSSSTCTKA
# Outline: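 HepG2 cells transiently transfected with cis-element-driven multiple reporter transcription units, dosed 24 h; reporter mRNA quantified by RT-PCR, FAM primer extension, HpaI digestion and capillary electrophoresis; bidirectional fit versus DMSO baseline.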
# [7] = target: Heat shock factor protein 1 (Homo sapiens) (UniProt Q00613); test: ATG_HSE_CIS: Attagene CIS-FACTORIAL HepG2 Assay for human Heat Shock Transcription Factor 1 (HSE) (AID 2282953); conditions: HepG2 HSE cis-reporter, Attagene RNA transcription; actives raise or lower the signal
# Sequence of Heat shock factor protein 1 (Homo sapiens) (Q00613 whole entry, looked up): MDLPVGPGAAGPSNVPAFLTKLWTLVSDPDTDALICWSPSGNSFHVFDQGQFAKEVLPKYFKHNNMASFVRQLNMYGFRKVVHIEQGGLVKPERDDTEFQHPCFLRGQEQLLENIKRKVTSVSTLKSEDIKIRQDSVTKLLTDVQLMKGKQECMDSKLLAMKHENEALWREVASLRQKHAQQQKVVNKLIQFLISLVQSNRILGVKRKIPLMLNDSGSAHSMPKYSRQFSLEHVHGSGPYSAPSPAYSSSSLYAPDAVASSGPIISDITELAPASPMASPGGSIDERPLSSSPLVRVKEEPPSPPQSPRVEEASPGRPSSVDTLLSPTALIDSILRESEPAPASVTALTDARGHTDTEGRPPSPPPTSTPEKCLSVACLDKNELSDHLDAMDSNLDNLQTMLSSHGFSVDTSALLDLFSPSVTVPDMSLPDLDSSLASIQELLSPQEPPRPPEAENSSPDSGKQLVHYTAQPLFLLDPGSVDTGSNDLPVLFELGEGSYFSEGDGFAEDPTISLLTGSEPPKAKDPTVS
# Outline: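 HepG2 cells transiently transfected with multiple reporter transcription units under cis-regulatory promoter control, measuring endogenous transcription factor activity. After 24 h chemical exposure, reporter mRNA quantified by RT-PCR, fluorescent labelling, HpaI digestion and capillary electrophoresis; bidirectional fit versus DMSO.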
# [8] = ATG_MRE_CIS: Attagene CIS-FACTORIAL HepG2 Assay for human Metal Responsive Element (MRE) (AID 2282954); conditions: HepG2 MRE cis-reporter transcription, Attagene multiplex; actives raise or lower the signal
# Outline: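 After a 24 h chemical exposure, transiently transfected HepG2 cells yield RNA whose reporter sequences are amplified, FAM-labelled and sized by capillary electrophoresis. Curves are fitted bidirectionally relative to DMSO.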
# [9] = ATG_PBREM_CIS: Attagene CIS-FACTORIAL HepG2 Assay for human Phenobarbital-responsive Enhancer Module (PBREM) (AID 2282955); conditions: HepG2 PBREM cis-reporter, Attagene multiplexed transcription; actives raise or lower the signal
# Outline: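 HepG2, transient MRTU transfection, 24 h dosing; RNA → oligo(dT) RT → PCR → 6-FAM extension → HpaI → CE. Bidirectional fit vs DMSO.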
# [10] = target: Paired box protein Pax-6 (Homo sapiens) (UniProt P26367); test: ATG_Pax6_CIS: Attagene CIS-FACTORIAL HepG2 Assay for human Paired Box 6 (PAX6) (AID 2282956); conditions: HepG2 CIS-FACTORIAL PAX6 reporter transcription, RNA readout; actives raise or lower the signal
# Sequence of Paired box protein Pax-6 (Homo sapiens) (P26367 whole entry, looked up): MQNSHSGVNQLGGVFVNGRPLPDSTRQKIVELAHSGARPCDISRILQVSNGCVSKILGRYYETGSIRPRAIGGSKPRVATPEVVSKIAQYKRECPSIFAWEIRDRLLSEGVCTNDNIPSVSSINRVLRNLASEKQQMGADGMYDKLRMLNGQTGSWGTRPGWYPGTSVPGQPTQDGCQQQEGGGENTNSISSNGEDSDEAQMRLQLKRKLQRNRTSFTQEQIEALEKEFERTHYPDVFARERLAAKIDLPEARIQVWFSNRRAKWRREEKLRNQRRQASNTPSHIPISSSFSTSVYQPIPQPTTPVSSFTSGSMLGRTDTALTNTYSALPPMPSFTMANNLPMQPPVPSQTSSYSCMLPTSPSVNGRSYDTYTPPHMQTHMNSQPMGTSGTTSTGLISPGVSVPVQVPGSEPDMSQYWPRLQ
# Outline: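 Multiplexed cis-reporter HepG2 system; 24 h treatment; reporter mRNA read by RT-PCR/CE fluorescence; bidirectional fit vs DMSO.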
# [11] = ATG_PXRE_CIS: Attagene CIS-FACTORIAL HepG2 Assay for human Pregnane X Receptor Element (PXRE) (AID 2282957); conditions: HepG2 Attagene CIS-FACTORIAL PXRE reporter, mRNA; actives raise or lower the signal
# Outline: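 HepG2 cells transiently transfected with cis-regulated multiple reporter transcription units; endogenous factor activity measured as reporter mRNA 24 h after dosing. RT-PCR, fluorescent primer extension, HpaI digestion, capillary electrophoresis; bidirectional fit versus DMSO baseline.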
# [12] = ATG_PPRE_CIS: Attagene CIS-FACTORIAL HepG2 Assay for human Peroxisome Proliferator-activated Response Element (PPRE) (AID 2282958); conditions: HepG2 PPRE cis-element reporter, Attagene transcription factor profiling; actives raise or lower the signal
# Outline: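 Transcript-level reporter induction in transfected HepG2 cells after 24 h chemical exposure, quantified by fluorescence from RT-PCR products separated by capillary electrophoresis.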
# [13] = ATG_RORE_CIS: Attagene CIS-FACTORIAL HepG2 Assay for human RAR-related Orphan Receptor Element (RORE) (AID 2282959); conditions: HepG2 Attagene cis-factorial RORE reporter, mRNA; actives raise or lower the signal
# Outline: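 Multiplexed reporter assay measuring mRNA induction from a cis promoter element in transiently transfected HepG2 cells after 24 h treatment. Detection via RT-PCR and capillary electrophoresis fluorescence; DMSO serves as baseline.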
# [14] = ATG_Sox_CIS: Attagene CIS-FACTORIAL HepG2 Assay for human SRY-box transcription factor (SOX) (AID 2282960); conditions: HepG2 Attagene cis-factorial SOX reporter, mRNA; actives raise or lower the signal
# Outline: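 Cells were transfected with reporter constructs under cis-regulatory promoters, then exposed to chemicals for 24 h. Reporter transcripts were quantified by fluorescence after RT-PCR and capillary electrophoresis; activity was fitted in both directions against DMSO.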
# [15] = target: Transcription factor Sp1 (Homo sapiens) (UniProt P08047); test: ATG_Sp1_CIS: Attagene CIS-FACTORIAL HepG2 Assay for human Specificity Protein 1 (Sp1) (AID 2282961); conditions: HepG2 Sp1 cis-reporter transcription, actives raise or lower the signal
# Sequence of Transcription factor Sp1 (Homo sapiens) (P08047 whole entry, looked up): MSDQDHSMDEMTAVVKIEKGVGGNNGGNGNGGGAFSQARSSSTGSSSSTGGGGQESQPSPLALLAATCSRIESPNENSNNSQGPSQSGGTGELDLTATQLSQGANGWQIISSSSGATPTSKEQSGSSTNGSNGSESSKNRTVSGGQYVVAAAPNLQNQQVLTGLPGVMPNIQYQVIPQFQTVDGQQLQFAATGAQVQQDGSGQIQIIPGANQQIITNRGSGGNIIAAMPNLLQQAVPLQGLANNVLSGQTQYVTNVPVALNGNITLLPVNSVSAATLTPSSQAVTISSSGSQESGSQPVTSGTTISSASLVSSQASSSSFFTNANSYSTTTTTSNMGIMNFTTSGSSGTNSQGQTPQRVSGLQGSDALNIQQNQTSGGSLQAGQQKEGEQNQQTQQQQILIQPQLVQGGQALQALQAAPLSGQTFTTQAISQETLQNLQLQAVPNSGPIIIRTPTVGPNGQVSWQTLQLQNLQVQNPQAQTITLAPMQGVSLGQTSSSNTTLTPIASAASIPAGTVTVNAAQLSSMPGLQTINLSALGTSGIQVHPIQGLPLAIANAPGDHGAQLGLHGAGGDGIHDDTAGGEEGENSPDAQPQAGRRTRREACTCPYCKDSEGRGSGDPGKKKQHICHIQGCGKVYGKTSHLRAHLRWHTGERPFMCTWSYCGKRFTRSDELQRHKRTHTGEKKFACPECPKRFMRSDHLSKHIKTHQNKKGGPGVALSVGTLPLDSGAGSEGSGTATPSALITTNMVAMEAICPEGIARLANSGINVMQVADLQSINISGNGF
# Outline: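 Measures mRNA induction of an Sp1-linked reporter in HepG2 cells 24 h post-dosing. Multiplexed reporters read by RT-PCR and capillary electrophoresis; DMSO serves as negative control and baseline.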
# [16] = ATG_SREBP_CIS: Attagene CIS-FACTORIAL HepG2 Assay for human Sterol Regulatory Element Binding (SREBP) (AID 2282962); conditions: HepG2 Attagene cis-factorial SREBP reporter, mRNA; actives raise or lower the signal
# Outline: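 mRNA induction of transfected cis-promoter reporters in HepG2 cells, 24 h post-dose. Detection: RT-PCR with 6-FAM-labelled products, HpaI digest, capillary electrophoresis. DMSO served as negative control and baseline.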
# [17] = target: Signal transducer and activator of transcription 3 (Homo sapiens) (UniProt P40763); test: ATG_STAT3_CIS: Attagene CIS-FACTORIAL HepG2 Assay for human Signal Transducer and Activator of Transcription 3 (STAT3) (AID 2282963); conditions: HepG2, Attagene cis-factorial STAT3 reporter transcription; actives raise or lower the signal
# Sequence of Signal transducer and activator of transcription 3 (Homo sapiens) (P40763 whole entry, looked up): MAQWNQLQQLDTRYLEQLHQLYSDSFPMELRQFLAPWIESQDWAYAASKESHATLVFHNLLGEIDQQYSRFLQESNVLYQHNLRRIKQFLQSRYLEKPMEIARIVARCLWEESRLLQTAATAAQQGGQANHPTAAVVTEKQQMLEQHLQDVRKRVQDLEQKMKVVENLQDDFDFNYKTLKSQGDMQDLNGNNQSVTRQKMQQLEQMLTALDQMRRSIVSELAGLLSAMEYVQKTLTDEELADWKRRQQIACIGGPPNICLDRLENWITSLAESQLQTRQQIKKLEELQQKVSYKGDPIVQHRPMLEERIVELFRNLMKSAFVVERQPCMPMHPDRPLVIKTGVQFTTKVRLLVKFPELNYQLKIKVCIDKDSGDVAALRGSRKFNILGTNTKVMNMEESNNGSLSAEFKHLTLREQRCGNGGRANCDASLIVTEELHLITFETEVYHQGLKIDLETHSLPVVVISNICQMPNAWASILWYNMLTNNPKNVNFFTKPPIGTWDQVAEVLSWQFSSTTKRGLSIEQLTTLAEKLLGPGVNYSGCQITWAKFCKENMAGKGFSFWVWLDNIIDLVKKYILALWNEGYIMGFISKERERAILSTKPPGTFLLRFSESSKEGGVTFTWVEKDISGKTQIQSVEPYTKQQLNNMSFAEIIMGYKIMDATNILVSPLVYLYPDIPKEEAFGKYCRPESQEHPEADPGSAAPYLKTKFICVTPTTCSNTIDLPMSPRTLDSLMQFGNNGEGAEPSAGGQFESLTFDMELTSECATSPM
# Outline: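 After a 24 h compound incubation, total RNA from MRTU-transfected HepG2 cells was converted to cDNA and reporter sequences PCR-amplified, labelled and profiled by capillary electrophoresis. Gain and loss of signal were referenced to DMSO.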
# [18] = ATG_TA_CIS: Attagene CIS-FACTORIAL HepG2 Assay for human TA Basal Promoter (AID 2282964); conditions: HepG2 Attagene CIS-factorial TA basal promoter reporter; actives raise or lower the signal
# Outline: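 HepG2 cells transiently transfected with multiplexed cis-promoter reporter units, dosed 24 h. Reporter mRNA measured by RT-PCR, 6-FAM labelling, HpaI digestion and capillary electrophoresis; bidirectional fit versus DMSO baseline, serving as background control.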
# [19] = ATG_TCF_b_cat_CIS: Attagene CIS-FACTORIAL HepG2 Assay for human T-Cell-Factor with beta-catenin (TCF/b-cat) (AID 2282965); conditions: HepG2 TCF/beta-catenin cis-reporter transcription, actives raise or lower the signal
# Outline: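 Measured: reporter mRNA in HepG2 transiently transfected with cis-promoter reporter units, 24 h after chemical addition. Fitting was bidirectional, DMSO as negative control.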
# [20] = ATG_TAL_CIS: Attagene CIS-FACTORIAL HepG2 Assay for human TAL Basal Promoter (AID 2282966); conditions: HepG2 Attagene cis-factorial TAL promoter reporter; actives raise or lower the signal;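 also: background control endpoint measuring basal TAL promoter reporter mRNA not a specific factor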
# Outline: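 HepG2 cells were transiently transfected with promoter-driven multiplexed reporter units and dosed for 24 h. Reporter mRNA was measured by RT-PCR with capillary electrophoresis fluorescence; bidirectional fits used DMSO as baseline, serving as a background control.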
compound,measurement,setting,value
O=C(Nc1ccc2[nH]ccc2c1)c1cc2cc(F)ccc2n1Cc1cccc(F)c1,AC50,[1],17.6 µM (active)
same,AC50,[2],18.2 µM (active)
same,outcome,[3],inactive
same,outcome,[4],inactive
same,outcome,[5],inactive
same,AC50,[6],18.3 µM (active)
same,AC50,[7],20.7 µM (active)
same,AC50,[8],11 µM (active)
same,AC50,[9],17.3 µM (active)
same,AC50,[10],13.9 µM (active)
same,AC50,[11],2.75 µM (active)
same,outcome,[12],inactive
same,outcome,[13],inactive
same,AC50,[14],16.8 µM (active)
same,AC50,[15],14.7 µM (active)
same,outcome,[16],inactive
same,outcome,[17],inactive
same,AC50,[18],14 µM (active)
same,AC50,[19],15.8 µM (active)
C=C(C)C(=O)[O][Sn]([CH2]CCC)([CH2]CCC)[CH2]CCC,outcome,[1],inactive
same,AC50,[2],0.612 µM (active)
same,outcome,[3],inactive
same,outcome,[4],inactive
same,outcome,[5],inactive
same,AC50,[6],0.656 µM (active)
same,AC50,[7],0.68 µM (active)
same,AC50,[8],0.412 µM (active)
same,outcome,[9],inactive
same,AC50,[10],0.514 µM (active)
same,outcome,[11],inactive
same,AC50,[12],0.0903 µM (active)
same,outcome,[13],inactive
same,outcome,[14],inactive
same,outcome,[15],inactive
same,outcome,[16],inactive
same,outcome,[17],inactive
same,AC50,[18],0.591 µM (active)
same,outcome,[19],inactive
same,outcome,[20],inactive
O=C1C2(Cl)C3(Cl)C4(Cl)C(Cl)(Cl)C5(Cl)C3(Cl)C1(Cl)C5(Cl)C24Cl (centres undefined),AC50,[1],5.27 µM (active)
same,outcome,[1],inactive
same,AC50,[2],15.1 µM (active)
same,outcome,[2],inactive
same,outcome,[3],inactive
same,outcome,[4],inactive
same,outcome,[5],inactive
same,AC50,[7],16.7 µM (active)
same,outcome,[7],inactive
same,AC50,[8],3.57 µM (active) and 16.2 µM (active)
same,outcome,[8],inactive
same,AC50,[9],16 µM (active)
same,outcome,[9],inactive
same,AC50,[10],15.7 µM (active)
same,outcome,[10],inactive
same,AC50,[12],14 µM (active)
same,outcome,[12],inactive
same,outcome,[13],inactive
same,AC50,[14],5.49 µM (active) and 15.5 µM (active)
same,outcome,[14],inactive
same,AC50,[15],5.85 µM (active)
same,outcome,[15],inactive
same,outcome,[16],inactive
same,AC50,[17],5.58 µM (active)
same,outcome,[17],inactive
same,outcome,[18],inactive
same,AC50,[19],17.7 µM (active)
same,outcome,[19],inactive
same,AC50,[20],20.3 µM (active)
same,outcome,[20],inactive
COc1cc(OC)nc(NC(=O)NS(=O)(=O)c2ncccc2C(=O)N(C)C)n1,outcome,[1],inactive
same,outcome,[2],inactive
same,outcome,[3],inactive
same,outcome,[4],inactive
same,outcome,[5],inactive
same,outcome,[6],inactive
same,outcome,[7],inactive
same,outcome,[8],inactive
same,outcome,[9],inactive
same,outcome,[10],inactive
same,outcome,[11],inactive
same,outcome,[12],inactive
same,outcome,[13],inactive
same,outcome,[14],inactive
same,outcome,[15],inactive
same,outcome,[16],inactive
same,outcome,[17],inactive
same,outcome,[18],inactive
same,outcome,[19],inactive
same,outcome,[20],inactive
CC12CC1(C)C(=O)N(c1cc(Cl)cc(Cl)c1)C2=O (centres undefined),outcome,[1],inactive
same,outcome,[2],inactive
same,outcome,[3],inactive
same,outcome,[4],inactive
same,outcome,[5],inactive
same,outcome,[6],inactive
same,outcome,[7],inactive
same,outcome,[8],inactive
same,AC50,[9],11.1 µM (active)
same,outcome,[9],inactive
same,outcome,[10],inactive
same,AC50,[11],4.87 µM (active) [middle of 4 runs]
same,outcome,[12],inactive
same,outcome,[13],inactive
same,outcome,[14],inactive
same,outcome,[15],inactive
same,outcome,[16],inactive
same,outcome,[17],inactive
same,outcome,[18],inactive
same,outcome,[19],inactive
CCC(C)(C)c1ccc(O)c(C(C)(C)CC)c1,outcome,[1],inactive
same,outcome,[2],inactive
same,outcome,[3],inactive
same,outcome,[4],inactive
same,outcome,[5],inactive
same,outcome,[6],inactive
same,outcome,[7],inactive
same,outcome,[8],inactive
same,outcome,[9],inactive
same,outcome,[10],inactive
same,AC50,[11],2.73 µM (active)
same,AC50,[12],11.1 µM (active)
same,outcome,[13],inactive
same,outcome,[14],inactive
same,outcome,[15],inactive
same,outcome,[16],inactive
same,outcome,[17],inactive
same,outcome,[18],inactive
same,outcome,[19],inactive
same,outcome,[20],inactive
